In the supplement of paper PMC10811239:

How the values were obtained:
Assay in all cases: bioluminescence (viable cell) signal fold change after vs before treatment, normalised to DMSO (ratio); higher = more tumour cell growth / less inhibition
Settings in all cases: 10 µM; treatment time 6 days
[1] = tested on: LEGO organoid PTCC (PTEN-/-; TP53-/-; CDKN2A-/-; CDKN2B-/-)
Experimental: (§1)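 Luc2-labelled iPSC-derived glioblastoma-like organoids (LEGOs, genotypes PT = PTEN-/-;TP53-/-, PTCC = plus CDKN2A/B-/-, PTN = plus NF1-/-) were treated with 10 uM drug for 6 days (applied every other day) at 37 C. Bioluminescence imaging was done before treatment and 2 days after the last dose. BLI signals were normalised to the DMSO control on the same day and then to the pre-treatment signal (N=3).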

[2] = tested on: LEGO organoid PTN (PTEN-/-; TP53-/-; NF1-/-)
Experimental: as §1

[3] = tested on: LEGO organoid PT (PTEN-/-; TP53-/-)
Experimental: as §1

Structure (SMILES) | bioluminescence [1] | bioluminescence [2] | bioluminescence [3]
O=C(CCCN1CC=C(n2c(=O)[nH]c3ccccc32)CC1)c1ccc(F)cc1 [Droperidol] | 0.69 | 0.372 | 
O=C([O-])Cc1ccccc1Nc1c(Cl)cccc1Cl.[Na+] [Diclofenac sodium] | 1.05 | 1.75 | 0.777
CNCCCC1c2ccccc2C=Cc2ccccc21.Cl [Protriptyline hydrochloride] | 0.571 | 1.14 | 0.749
C[C@@H](c1ncncc1F)[C@](O)(Cn1cncn1)c1ccc(F)cc1F [Voriconazole] | 0.587 | 1.46 | 0.515
NS(=O)(=O)c1cc2c(cc1Cl)N=CNS2(=O)=O [Chlorothiazide] | 1.63 | 1.33 | 0.96
CSCC[C@@H](N)C(=O)O [Methionine] | 0.816 | 1.35 | 1.1
COc1cc2ncnc(Nc3ccc(F)c(Cl)c3)c2cc1NC(=O)/C=C/CN1CCCCC1 [Dacomitinib] | 0.0502 | 0 | 0.37
CCCC(CCC)C(=O)O [Valproic Acid] | 0.784 | 0.834 | 1.01
CC(C(=O)O)c1cccc(C(=O)c2ccccc2)c1 (stereo not drawn) [Ketoprofen] | 1.2 | 1.02 | 0.893
CCN(CC)CC#CCOC(=O)C(O)(c1ccccc1)C1CCCCC1 (stereo not drawn) [Oxybutynin] | 0.776 | 1.53 | 0.449
C=CC(=O)N1CCC[C@@H](n2nc(-c3ccc(Oc4ccccc4)cc3)c3c(N)ncnc32)C1 [Ibrutinib] | 1.87 | 1.26 | 
C=C/C=C/C[C@@H](C)[C@@H](O)[C@H]1C(=O)N[C@@H](CC)C(=O)N(C)CC(=O)N(C)[C@@H](CC(C)C)C(=O)N[C@@H](C(C)C)C(=O)N(C)[C@@H](CC(C)C)C(=O)N[C@@H](C)C(=O)N[C@H](C)C(=O)N(C)[C@@H](CC(C)C)C(=O)N(C)[C@@H](CC(C)C)C(=O)N(C)[C@@H](C(C)C)C(=O)N1C [Voclosporin] | 0.723 | 0.446 | 
